Activity calls are given as the source filed them. The calls were made as follows: active = hit-call score of the fitted dose curve at least 0.9, where 1 is the maximum; inactive = score below 0.9.
Experiment: BSK_LPS_PGE2: BioMAP Diversity Plus: LPS Assay for Prostaglandin E2 (PGE2) Biomarker Activity (AID 2283082)
Conditions: primary human HUVEC with PBMC; actives raise or lower the signal
Experimental: BSK_LPS is a cell-based, multiplexed-readout assay that uses umbilical vein endothelium and peripheral blood mononuclear cells, a human vascular primary cell co-culture, with measurements taken at 24 hours after chemical dosing in a 96-well plate.BSK_LPS_PGE2 is an assay component measured in the BSK_LPS assay. It measures PGE2 antibody related to regulation of gene expression using ELISA technology.Data from the assay component BSK_LPS_PGE2 was analyzed into 1 assay endpoint. This assay endpoint, BSK_LPS_PGE2, was analyzed with bidirectional fitting relative to DMSO as the negative control and baseline of activity. Using a type of binding reporter, gain or loss-of-signal activity can be used to understand changes in the signaling as they relate to the gene PTGER2. Furthermore, this assay endpoint can be referred to as a primary readout, because this assay has produced multiple assay endpoints where this one serves a signaling function. To generalize the intended target to other relatable targets, this assay endpoint is annotated to the gpcr intended target family, where the subfamily is rhodopsin-like receptor.
The levels of cell surface (or secreted, indicated by the prefix "s") biomarker endpoints were measured by ELISA. Overt cytotoxicity to cells in confluent adherent cultures (all systems other than the BT system) was assessed by measuring total protein levels using sulforhodamine B (SRB) staining in parallel cultures at the time of biomarker measurements, indicated as SRB endpoints. For proliferation assays for adherent cell types, individual cell types are cultured at sub-confluence and relative cell numbers quantified by SRB staining at time points optimized for each system (48 h: 3C and CASM3C systems; 72 h: BT and HDF3CGF systems; 96 h: SAg system). SRB was performed by staining cells with 0.1% SRB after fixation with 10% TCA and reading wells at 560 nm.Viability and proliferation of PBMC (T cells) was quantified by Alamar Blue reduction for the SAg and BT systems. For PBMC viability (referred to as PBMC Cytotoxicity within the assay endpoint names), cells were plated (75,000/well in a 96-well plate) and then chemical samples added for 1 h before addition of activators, SEB and TSST-1 (20 ng/mL final concentration each). Cells were incubated for 90 h. Then, Alamar Blue (20 uL/well) (Invitrogen, Cat DAL1100) was added for 6 h, and the plates were read with a fluorescence microplate reader at 546/580 nm (excitation/emission). For PBMC proliferation, cells were plated and activated as above but incubated for only 16 h prior to addition of Alamar Blue. Plates were read after 6 h.

Row | Compound | AC50 | outcome
1 | CC1=C(/C=C/C(C)=C/C=C/C(C)=C/CO)C(C)(C)CCC1 | 0.574 µM (active) | 
2 | Cc1ccc(C)c(C)c1 |  | inactive
3 | CCCCCC(=O)O |  | inactive
4 | Oc1ccc2ccccc2c1N=Nc1ccccc1 | 2.4 µM (active) | 
5 | NCCO |  | inactive
6 | C=CCOC(=O)c1ccccc1C(=O)OCC=C |  | inactive
7 | Cc1ccccc1Cl |  | inactive
8 | Cc1c(C(=O)O)c(O)cc2c1C(=O)c1c(O)c([C@@H]3O[C@H](CO)[C@@H](O)[C@H](O)[C@H]3O)c(O)c(O)c1C2=O |  | inactive
9 | CCCCCCC(=O)OCC |  | inactive
10 | CC=Cc1ccc(O)c(OC)c1 | 6.95 µM (active) | 
11 | CCCCCCCCCCCCCCCCCC(=O)O |  | inactive
12 | CC(=O)C(C)=CC1C(C)=CCCC1(C)C (stereo not given) |  | inactive
13 | CCCCCCCCCCO |  | inactive
14 | C[Si]1(C)O[Si](C)(C)O[Si](C)(C)O[Si](C)(C)O1 |  | inactive
15 | CCCCOC(=O)CCCCCCCCC(=O)OCCCC |  | inactive
16 | CC(C)c1ccc(C(=O)N=C(N)N)cc1S(C)(=O)=O |  | inactive
17 | Cc1ccc(C(C)C)c(O)c1 | 8.88 µM (active) | 
18 | CC1(C)NC(=O)NC1=O |  | inactive
19 | O=C(O)Cc1ccccc1Nc1c(Cl)cccc1Cl | 0.291 µM (active) | 
20 | CC(=O)Oc1ccccc1C(=O)O | 3.25 µM (active) | 

Row | Compound | AC50 | outcome
21 | COCCOCCOC |  | inactive
22 | O=C(O)CCCCC(=O)O |  | inactive
23 | Clc1cc(Cl)c(Cl)cc1Cl |  | inactive
24 | C=CCc1ccc(O)c(OC)c1 | 0.542 µM (active) | 
25 | Cc1cccc(Nc2cc(Cl)nc(SCC(=O)O)n2)c1C |  | inactive
26 | Cc1ccc(C)c(O)c1C | 0.795 µM (active) | 
27 | CCc1c(C(=O)NN2CCCCC2)nn(-c2ccc(Cl)cc2Cl)c1-c1ccc(Br)cc1 | 15.3 µM (active) | 
28 | Cc1cc(=O)[nH]c(=S)[nH]1 |  | inactive
29 | COc1cc(C=O)ccc1O |  | inactive
30 | CC(=O)OC/C=C(\C)CCC=C(C)C |  | inactive
31 | Nc1ccc(S(=O)(=O)c2ccc(N)cc2)cc1 |  | inactive
32 | Oc1ccc2c(c1)OC[C@@H](N1CCC(O)(c3ccc(F)cc3)CC1)[C@H]2O |  | inactive
33 | CCCCCCCCCCCC(=O)OC |  | inactive
34 | CCCCc1ccc2c(n1)[C@@H](c1ccc(OC)cc1C[C@H](C)C(=O)O)[C@H](C(=O)O)[C@H]2c1ccc2c(c1)OCO2 |  | inactive
35 | CN[C@H]1CC[C@@H](c2ccc(Cl)c(Cl)c2)c2ccc(S(N)(=O)=O)cc21 |  | inactive
36 | CCCCC(CC)COC(=O)CC(C(=O)OCC(CC)CCCC)S(=O)(=O)O (stereo not given) |  | inactive
37 | Cc1ccc(Cl)cc1 |  | inactive
38 | O=[N+]([O-])C(CO)(CO)CO |  | inactive
39 | CC(=O)OCCOCCOCCOC(C)=O |  | inactive
40 | Cc1cc(NC(=O)C(=O)O)cc(C)c1Oc1ccc(O)c2c1CCC2 |  | inactive

— PubChem BioAssay (EPA / NIEHS)
